High-throughput results: PubChem BioAssay, National Center for Advancing Translational Sciences (NCATS)
ELG1 genotoxic = induces genotoxicity in HEK293T cells with luciferase-tagged ELG1. HEK293T ELG1-luciferase reporter, luminescence, 16 h. 330,000 compounds, 1.3% hits. Potency, µM (titrated, usually from 46 µM), without a hit: top-dose activity change, positive = activation, most hits filed as activators. AID 504466; further: % of control where 0% means no effect; nearly all actives have a fitted effect of over 60% in size
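HEK293T cells expressing luciferase-tagged ELG1 were treated with compound or DMSO for 16 hr at 37°C. Luciferase activity was then read after 30 min with ONE-Glo at room temperature; rising signal flags genetic stress.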
SMN2 splice up = enhancers of SMN2 splice variant expression; Potency, µM (top dose mostly 46.1 µM), inactives show at the highest dose activity change, positive = activation, most hits filed as activators; HEK293 SMN2-luciferase splicing reporter, luminescence, 30-36 h; 210,000 compounds, 2.8% hits; further: % of control where 0% means no effect; nearly all actives have a fitted effect of over 55% in size
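HEK293 cells carry an SMN2 minigene-luciferase reporter in which exon 7 inclusion puts luciferase in frame. Cells were seeded at 2000 cells/well, attached for 10-12 hours, then exposed to compounds for 30-36 hours at 37C before ONE-Glo luminescence.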
Rab9 prom act = activators of Rab9 promoter; AID 485297; Huh7 Rab9 promoter-luciferase reporter, luminescence, 24 h; Potency, µM (titrated, usually from 9.22 µM), inactives show at the highest dose activation, negative = inhibition, actives largely listed as activators; 320,000 compounds, 2.8% hits; further: % of control where 0% means no effect; nearly all actives have a fitted effect of over 60% in size
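Huh7 reporter line, Rab9 promoter upstream of luciferase. Compound exposure 24 h at 37 °C in reduced-serum medium with 10% FBS. Read-out: luminescence.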
NPC1 promoter act = activators of NPC1 promoter | 320,000 compounds, 2.4% hits | Huh7 NPC1 promoter luciferase reporter, 24 h | Potency, µM (doses to about 9.22 µM), for the others: at the highest dose activation, actives largely listed as activators; further: % of control where 0% means no effect; nearly all actives have a fitted effect of over 60% in size
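Luciferase expression driven by the NPC1 promoter was measured in stably transfected Huh7 cells after a 24 h compound incubation, using a luciferase reagent and a luminescence read.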
FLuc counter = firefly luciferase modulation, counter-screen for miR-21 project; P08659; purified FLuc, Km substrates, luminescence inhibition; Potency, µM (series often up to 57.5 µM), without a hit: top-dose activity change, negative = inhibition, hits mostly inhibitors; 360,000 compounds, 6.9% hits; AID 588342;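 further: plate controls were vehicle for no effect and reference inhibitor for full effect; nearly all actives have a fitted effect of over 55% in size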
Target sequence (P08659 whole entry, looked up): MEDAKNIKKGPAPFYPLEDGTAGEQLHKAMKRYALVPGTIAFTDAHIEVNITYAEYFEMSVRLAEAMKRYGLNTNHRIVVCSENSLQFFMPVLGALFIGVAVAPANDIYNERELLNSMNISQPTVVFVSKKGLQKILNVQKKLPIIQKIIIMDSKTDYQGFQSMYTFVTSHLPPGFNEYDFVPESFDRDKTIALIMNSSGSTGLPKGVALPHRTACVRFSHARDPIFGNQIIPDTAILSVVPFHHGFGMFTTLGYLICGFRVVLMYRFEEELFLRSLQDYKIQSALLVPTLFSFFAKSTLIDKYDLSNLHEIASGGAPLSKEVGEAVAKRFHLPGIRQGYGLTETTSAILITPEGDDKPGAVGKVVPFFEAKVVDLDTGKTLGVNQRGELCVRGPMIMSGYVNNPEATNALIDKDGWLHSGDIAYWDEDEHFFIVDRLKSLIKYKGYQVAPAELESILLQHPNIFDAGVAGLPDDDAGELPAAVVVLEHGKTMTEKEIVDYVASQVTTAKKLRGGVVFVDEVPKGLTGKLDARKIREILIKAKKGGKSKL
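Purified P. pyralis luciferase (10nM final) with 10uM D-luciferin and 10uM ATP (Km levels) in 50mM Tris acetate pH 7.5, 10mM Mg acetate, 0.01% Tween-20, 0.05% BSA; qHTS 6-point titration, ~60 µM downward; luminescence read.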
p53 reactivator = mutant p53 re-activation in reporter cells; 320,000 compounds, 0.063% hits; AID 504706; H1299 p53-A138V BP100-luciferase reporter, luminescence, 24 h; Potency, µM (highest dose often 92.2 µM), inactives show top-dose activity change, positive = activation, most hits filed as activators; further: % of control where 0% means no effect; nearly all actives have a fitted effect of over 45% in size
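H1299 (p53-null), stable ts p53-A138V + BP100-Luc; 1000 cells/well, Opti-MEM/10% FBS; cpd 4 pt, 1:5; 24 h, 37 deg C, 5% CO2; detection reagent 10 min RT; luminescence.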
Active calls of the source: *; ? = inconclusive; nt = not tested or not shown; [ ] = dose if it differs, or a comment. Most compounds without a hit are left out; they make up all but 7.3% or so of the library. The call rests on the fitted dose curve; in most records, active means well fitted curve in the direction sought with a large enough effect; inconclusive means small, poorly fitted or top-dose-only effect, or another doubt; inactive means no such curve, though single readings can be large; an effect the other way counts as inactive or inconclusive. Potency means the concentration at half of the fitted maximal effect.

SMILES | ELG1 genotoxic | SMN2 splice up | Rab9 prom act | NPC1 promoter act | FLuc counter | p53 reactivator
COc1ncc2ncc(=O)n(CCC#N)c2n1 | nt | 0% | nt | nt | nt | nt
COC(=O)COc1ccc(Oc2nc(NC(C)(C)C)nc(N(C)C)n2)nn1 | nt | 1% | nt | nt | -5% | nt
c1ccc(-c2ccccc2-c2nc(-c3cccnc3)no2)cc1 | -2% | -6% | -2% | -5% | 1%[2.3 µM] | -5%
CCCSC1=N/C(=C\C=C\c2ccco2)C(=O)S1 | 0% | -6% | 1% | -2% | 11µM* | 6%
CC1CCN(c2ccc3nnc(CCC(=O)Nc4ccc(F)cc4)n3n2)CC1 | -3% | nt | -2% | -5% | 0% | -8%
CCOC(=O)c1[nH]c(C)c(CCC(=O)Nc2cc(Cl)c(OC)cc2OC)c1C | nt | nt | nt | nt | -12% | nt
O=[N+]([O-])c1cccnc1NCCc1ccccc1 | ? | nt | 3.2µM* | ? | 11µM* | 9%
COc1ccc(OC)c(C=Nc2ccccc2-c2nc3ccccc3[nH]2)c1 | ? | 13µM* | ? | ? | 4.8µM* | ?
Cc1ccc(OCCn2nnc3sc4c(c3c2=O)CCC(C)C4)cc1 (stereo unspecified) | nt | 7% | nt | nt | -13% | nt
O=C(O)c1c2c(nc3ccccc13)/C(=C/c1ccc(O)cc1)CCC2 | 0% | 20% | 9% | 2% | 19µM* | 6%
CCOC(=O)c1noc2ncn(CC(=O)Nc3ccc(OC)c(Cl)c3)c(=O)c12 | nt | nt | nt | nt | 17% | nt
COc1cccc(C(=O)Nc2nc(-c3nnn(-c4cccc(Cl)c4C)c3C)ns2)c1 | nt | nt | nt | nt | 12µM* | nt
CCOc1ccc(OCCOC(=O)C2CCN(S(=O)(=O)c3ccc(C)c(C)c3)CC2)cc1 | 2% | nt | 2% | 10% | 4% | 4%
N#CC(=C(/N)Sc1ccccc1N)/C(C#N)=C(\N)Sc1ccccc1N | nt | -34% | nt | nt | nt | nt
COc1cc2nncc(SCc3ccc(Cl)c(Cl)c3)c2cc1OC | nt | -5%[9.22 µM] | nt | nt | nt | nt
CCCNC(=O)C(=O)Nc1ccc(N(C)C)cc1 | ? | 11µM* | 3.2µM* | ? | 13µM* | ?
C(=C/c1ccccc1)/c1ccccc1 | nt | 17% | nt | nt | nt | nt
N#C/C(=C\c1ccc(N2CCOCC2)cc1)c1ccccc1 | 4.1µM* | 3.2µM* | 1µM* | 2.8µM* | ? | ?
CCOC(=O)c1sc(=NC(=O)c2ccc(F)cc2)n(C)c1C | ? | nt | 23% | 4% | 0.67µM* | 23%
CCc1ccc(NC(=O)Nc2ccsc2C(=O)OC)cc1 | 2.1µM* | nt | ? | 17% | 0.34µM* | ?
COc1cc(/C=C/C(=O)N2CCOCC2)ccc1OCc1ccccc1 | 1% | -39% | -7% | -1% | ? | 13%
N/C(Cc1ccc([N+](=O)[O-])cc1)=N\OC(=O)c1ccco1 | 0% | nt | -3% | -1% | -3% | 10%
COc1ccc(Cl)cc1NC(=O)Cn1cc(S(=O)(=O)Cc2cccc(Cl)c2)c2ccccc21 | nt | nt | nt | nt | 6% | nt
COCCCNC(=O)Cc1c(C)c2c(cc(C)c3c(C(C)(C)C)coc32)oc1=O | -4% | nt | -20% | -11% | 11µM* | 21%
COc1ccc(-c2n[nH]c(C)c2-c2cc(OC)ccc2O)cc1 | -1% | -5% | -2% | -2% | -7% | -6%
SMILES | ELG1 genotoxic | SMN2 splice up | Rab9 prom act | NPC1 promoter act | FLuc counter | p53 reactivator
Cn1cccc1C(=O)NC1CCCCCC1 | ? | nt | 2.2µM* | ? | 17µM* | 7.1µM*
Cc1cccc(C(=O)Nc2cccc(C(=O)NC3CCCC3)c2)c1 | -7% | nt | 13% | 18% | ? | -12%
CCCCCC(=O)NC(=S)Nc1ccc(N2CCCCC2)c(Cl)c1 | 1% | nt | 2% | -2% | 1% | 18%
CCOC(=O)c1cccc(NC(=O)Cn2ncc3c(=O)oc4ccccc4c32)c1 | nt | -12% | nt | nt | 2% | nt
O=C(CSCc1ccccc1)N1CCN(c2ccccc2)CC1 | ? | 13µM* | ? | ? | 24µM* | ?
O=C(C[n+]1cc(-c2ccc(F)cc2)n2c1CCC2)c1cccs1 | ? | nt | 2.5µM* | 3.2µM* | 2.4µM* | 21%
Nc1nc2ccc(S(=O)(=O)c3ccc4nc(N)sc4c3)cc2s1 | -3% | -12% | 4% | -2% | 11% | -2%
CC(C)(C)c1ccc(C(=O)Nc2ccc([N+](=O)[O-])cn2)cc1 | ? | 2.8µM* | 1µM* | 0.71µM* | 1.9µM* | 46%
CCC1Oc2ccccc2N(CC(=O)NCc2ccccc2)C1=O (stereo unspecified) | nt | nt | nt | nt | -4% | nt
CCCCOC(=O)Oc1ccc2c(=O)c(Oc3cccc(C)c3)coc2c1 | 25% | 13µM* | 20% | 9% | -15% | ?
Cc1cccc(/C=N/NC(=O)Cc2ccc(Cl)cc2)c1O | ? | nt | -2% | 4% | -2% | 11%
O=C(NCCc1ccccc1Cl)c1ccc2c(c1)nc1n2CCOC1 | nt | nt | nt | nt | 4.8µM* | nt
COCCCNC(=S)NC(=O)c1ccc(C)cc1 | ? | 14µM* | ? | ? | 13µM* | ?
CCOC(=O)c1[nH]c(C)c(CCC(=O)Nc2c(C)cc(C)cc2C)c1C | nt | nt | nt | nt | -11% | nt
O=C1C(Nc2ccc(O)cc2)=C/C(=N/S(=O)(=O)c2cccs2)c2ccccc21 | -22% | -100% | -43% | -44% | ? | -12%
COc1ccc(C(=O)Nc2cc(Cl)ccc2OC(=O)c2ccc(OC)cc2)cc1 | ? | 24% | ? | 3.5µM* | ? | ?
N/C(=N\OC(=O)/C=C/c1ccccc1)c1ccccc1 | 8.2µM* | nt | ? | ? | 1.5µM* | ?
CCOc1ccccc1NC1=C(Cl)C(=O)N(c2ccc(OC)cc2)C1=O | 2% | 12% | -4% | 3% | 0% | -5%
Cc1csc(NC(=O)c2ccc3nc[nH]c3c2)n1 | 11% | nt | 0.5µM* | ? | 4.3µM* | 14%
Cc1cc(OCC(=O)N2CCCCCC2)ccc1[N+](=O)[O-] | ? | 13µM* | ? | ? | 17µM* | ?
CCOc1ccc(-c2nc(CSCC(=O)NCc3ccco3)c(C)o2)cc1 | 15% | -65% | -7% | -4% | 12µM* | 29%
CCOC(=O)N1CCN(C(=O)CCSc2ccccc2)CC1 | 9.2µM* | ? | 2.8µM* | ? | 17µM* | ?
O=C(Nc1cccs1)Nc1cccnc1Cl | -3% | nt | -39% | 1% | ? | -9%
